High-throughput results deposited in PubChem BioAssay by Broad Institute.
An excerpt weighted towards active compounds, which were near 0.45% of everything screened.
Y pestis TopoI = Y. pestis Topo-I inhibition via cleavage products; Y. pestis Topo-I cleavage product accumulation, plate reader; activity, % at 10 µM; 0.064% of 360,000 active; AID 504884; in the data active = activity above about 50%, passing the limit was not always enough
TcdB inh = inhibitors of Clostridioides difficile toxin B glycohydrolase. inhibition, % at 9.99 µM. AID 652162. 0.24% of 350,000 active. P18177. TcdB glycohydrolase enzymatic assay, plate reader; in the data active = inhibition above about 10%
Mtb BioA inh = blocks M. tuberculosis BioA enzyme activity. 0.096% of 360,000 active. purified M. tuberculosis BioA enzyme, plate reader. inhibition, % at 9.99 µM; in the data active = inhibition above about 40%
FadD28 FP inh = M. tuberculosis FadD28 bisubstrate binding inhibition. 0.22% of 360,000 active. inhibition, % at 12.5 µM. AID 588549. FadD28 bisubstrate probe binding, fluorescence polarization; in the data active = inhibition above about 8.5%, passing the limit was not always enough
* hit, by the source's call; nt = no result given; ! = a repeat was not active.

SMILES	Y pestis TopoI	TcdB inh	Mtb BioA inh	FadD28 FP inh
C[N+](C)(C)CCCCCC[N+](C)(C)C	2.6	0.9	-0.6	-4.6
CCNC(=O)C[C@@H]1CC[C@H]2[C@@H](COC[C@H](O)CN2C(=O)Nc2c(C)noc2C)O1	nt	0.9	-1.8	nt
Cc1cccc(NC(=O)CN2C(=O)N/C(=C\c3ccc(-c4cccc(C(=O)O)c4)o3)C2=O)c1	0.4	-0.6	nt	42.7*
COc1ccc(Br)cc1C(=O)Nc1ccc(O)cc1	0.2	24.2*	1.5	-1.3
O=C(N[C@H]1CC[C@H](CCNS(=O)(=O)Cc2ccccc2)O[C@H]1CO)c1ccccc1F	nt	-0.4	2.0	nt
CC1C(=O)CC(c2ccc([N+](=O)[O-])cc2)NC1c1ccc([N+](=O)[O-])cc1 (configuration not stated)	4.9	1.6	0.4	-0.6
COCC(=O)Nc1ccc2c(c1)[C@H]1C[C@H](CC(=O)NCc3ccc(Cl)cc3)O[C@H](CO)[C@H]1O2	nt	nt	-0.5	nt
CO[C@H]1CN(C)C(=O)c2cc(NS(=O)(=O)c3cn(C)cn3)ccc2OC[C@@H](C)N(C)C[C@@H]1C	nt	nt	-1.0	nt
COc1ccc2c3c([nH]c2c1)[C@@H](CO)N(C(=O)c1cccnc1)CC31CCN(C(=O)c2cccnc2)CC1	nt	-0.5	nt	nt
O=C(C[C@H]1C[C@H]2c3cc(NC(=O)Nc4ccc(F)cc4)ccc3O[C@H]2[C@H](CO)O1)NC1CCCC1	nt	-0.5	-2.2	nt
CC=Cc1ccc2n(c1=O)C[C@H]1[C@H](CO)[C@@H](C(=O)NCc3ccccc3)N(C)[C@@H]21 (mixture of isomers)	nt	0.0	1.0	nt
COCC(=O)Nc1ccc2c(c1)C(=O)N(C)C[C@@H](OC)[C@@H](C)CN(CCC(F)(F)F)[C@H](C)CO2	nt	-2.0	-1.9	nt
CC(=O)N(C)C[C@H]1Oc2cc(C3=CCCC3)ccc2S(=O)(=O)N([C@H](C)CO)C[C@H]1C	nt	-0.3	0.8	nt
C[C@@H]1CN([C@H](C)CO)C(=O)Cc2cc(NC(=O)Cn3cnnn3)ccc2O[C@@H]1CN(C)Cc1ccncc1	nt	0.7	3.5	nt
CC(=O)c1cccc(OCC(=O)c2cc(C)n(-c3cc(C)on3)c2C)c1	20.2	16.2*	11.4	-0.1
O=[N+]([O-])c1ccc(N=Nc2c(Cl)cc(O)cc2Cl)cc1	-14.3	0.3	0.0	0.4
COC(=O)CCc1ccc(O)cc1	0.3	1.3	-1.5	-1.1
C=Cc1c(C)c2cc3[nH]c(cc4nc(cc5nc(cc1[nH]2)C(C)=C5CCC(=O)O)C(CCC(=O)O)=C4C)c(C)c3C=C	-0.1	-1.6	0.8	43.3*!
CC(=O)Oc1ccc2nc(/C=C/c3ccc(C=O)cc3)oc(=O)c2c1	-9.1	3.5	-0.3	-5.6
O=C(O)COc1ccccc1C=NNc1ccc([N+](=O)[O-])cc1S(=O)(=O)Nc1ccc(Cl)cc1	-9.8	0.1	7.8	16.5*
COc1cc(/C=N/NC(N)=S)ccc1OCc1ccc(C)cc1	10.7	1.8	nt	15.8*
COC(=O)C[C@H]1CC[C@@H]2[C@@H](COc3ccc(NC(=O)c4cccc(OC)c4)cc3C(=O)N2C)O1	nt	10.8*	11.9	nt
O=C(O)c1cc(NN=C2c3ccccc3-c3ccccc32)ccc1Cl	-11.4	0.5	4.2	14.8*
COc1ccccc1-n1c(CCC(=O)O)ccc1-c1ccccc1	-15.2	10.6*	2.3	-2.5
Cc1noc(C)c1NC(=O)Nc1ccc2c(c1)C(=O)N([C@H](C)CO)C[C@@H](C)[C@@H](CN(C)S(=O)(=O)c1ccccc1)OCCCC[C@@H](C)O2	nt	-0.5	4.2	nt
SMILES	Y pestis TopoI	TcdB inh	Mtb BioA inh	FadD28 FP inh
O=C1NC(=O)N(c2ccccc2)C(=O)/C1=C\c1ccc([N+](=O)[O-])s1	nt	-0.1	nt	nt
Nc1ccc2c(c1)Nc1ccccc1CC2	-35.0	14.7*	nt	-3.3
Clc1cc(Cl)cc(CSc2nnc(-c3sccc3-n3cccc3)o2)c1	8.7	nt	1.5	-0.6
O=C(O)c1ccccc1NS(=O)(=O)c1ccc(N/N=C/c2ccc(O)c(O)c2)c([N+](=O)[O-])c1	-5.7	-14.3	6.0	53.2*
O=C(O)c1cccc(NN=C2c3ccccc3-c3ccccc32)c1	-7.9	1.1	nt	13.3*
C[C@@H]1CN([C@H](C)CO)C(=O)Cc2cc(NS(=O)(=O)c3cccs3)ccc2O[C@H]1CN(C)C(=O)Nc1cccc2ccccc12	nt	nt	0.4	nt
O=C(O)c1cc(N/N=C/c2cccc3ccccc23)ccc1Cl	-3.5	-1.3	0.5	2.6
COCC(=O)N1[C@H](CO)[C@H](c2ccc(-c3cccc(F)c3)cc2)C12CN(C(=O)C1CC1)C2	nt	-12.6	nt	nt
Cc1cnc([N+](=O)[O-])n1CCOC(=O)c1cccc(F)c1	-4.1	-0.9	-0.1	-1.1
Cc1cccc(NC(=S)NNC(=O)c2csc3c2CCC(C)C3)c1 (configuration not stated)	1.8	0.3	0.4	14.4*
CCOC(=O)c1sc(=S)[nH]c1C	4.1	11.7*	nt	-5.3
Cc1cc(-n2c(C)cc(C(=O)COc3ccc4ccc(=O)oc4c3)c2C)no1	0.6	nt	nt	0.8
C[C@@H]1CN([C@@H](C)CO)S(=O)(=O)c2ccc(C#Cc3ccncc3)cc2O[C@H]1CN(C)C(=O)C1CC1	nt	11.2*	0.6	nt
O=C(NNC(=O)c1cccc2ccccc12)c1cccc(F)c1	0.1	10.5*	-0.4	-2.6
Cc1ccc(CSC2=NCCN2S(=O)(=O)c2ccccc2)cc1	18.5	2.1	nt	-1.9
COc1ccc([N+](=O)[O-])cc1NC(=S)NC(C)=O	-1.9	15.9*	nt	-1.5
CCN(CC)c1ccc(/C=N/NC(=O)c2ccc3nc[nH]c3c2)c(O)c1	-15.7	nt	-1.1	27.4*
O=C1NC(=O)N(Cc2ccccc2)C(=O)/C1=C\c1ccco1	-5.3	-1.1	nt	28.2*
Cc1ccc(NS(=O)(=O)c2cc([N+](=O)[O-])ccc2NNC(=S)Nc2cccc(Cl)c2)c(C)c1	-36.0	nt	nt	8.6*
CC(=O)[C@@]1(O)Cc2c(O)c3c(c(O)c2[C@H](O[C@H]2C[C@H](N)[C@H](O)[C@H](C)O2)C1)C(=O)c1ccccc1C3=O	-34.6	-3.1	-93.9	74.2*
CCCOc1ccc(/C(O)=C2/C(=O)C(=O)N(c3ccccn3)C2c2ccc(OC)cc2)cc1C (configuration not stated)	55.8*	0.0	0.3	-4.0
O=C(CSc1cccc2cccnc12)N/N=C/c1ccc(O)cc1	-4.8	19.9*	1.1	-2.6
CN(C)C(=O)[C@H]1[C@H](CO)[C@H]2Cn3c(ccc(-c4cncnc4)c3=O)[C@H]2N1Cc1cc(F)ccc1F	nt	-0.5	0.4	nt
Cc1ccc(S(=O)(=O)N2CC(CO)=CCC2c2ccccc2)cc1 (configuration not stated)	nt	25.5*	nt	nt
O=C(C[C@H]1C=C[C@H](NC(=O)CC2CC2)[C@@H](CO)O1)NCc1ccc(-c2ccccc2)cc1	nt	0.0	-4.5	nt
CCCN(C)C[C@@H]1OCCCC[C@@H](C)Oc2ccc(NS(=O)(=O)c3cn(C)cn3)cc2C(=O)N([C@@H](C)CO)C[C@@H]1C	nt	-1.2	9.5	nt
CC(=O)OCC(=O)[C@@]12OC(C)(C)O[C@@H]1C[C@H]1[C@@H]3C[C@H](F)C4=CC(=O)C=C[C@]4(C)[C@@]3(F)[C@@H](O)C[C@@]12C	nt	nt	3.1	nt
COc1ccc(CN(C)C[C@@H]2OCCCC[C@@H](C)Oc3ccc(NS(=O)(=O)c4ccc(OC)cc4)cc3C(=O)N([C@H](C)CO)C[C@H]2C)cc1	nt	nt	0.6	nt
COCCNC(=O)C1(C)CCCN(C(=O)c2ccccc2OC(F)(F)F)C1 (configuration not stated)	1.7	0.6	-0.9	-1.7
